This is a sample that favours compounds with a hit; in the whole collection about 19% have one here.
TDP1 cell noCPT = qHTS for Inhibitors of human tyrosyl-DNA phosphodiesterase 1 (TDP1): qHTS in cells in absence of CPT; DT40 Tdp1-/- hTDP1 cells, no CPT, ATP luminescence, 48 h; Potency, µM (doses to about 46.2 µM), inactives show top-dose activity change, negative = growth inhibition, most hits filed as inhibitors; 420,000 compounds, 15% hits; AID 686978, 2013; note: potency is the fitted concentration of half-maximal effect; nearly all actives have a fitted effect of over 55% in size
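DT40 Tdp1-/-;hTDP1 cells, no CPT (DMSO vehicle only), 400 cells/well; compounds pin-transferred; ≥48 hr, 37 °C; CellTiter-Glo 30 min RT dark, luminescence read.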
IL1B secr inh = qHTS for Inhibitors of Inflammasome Signaling: IL-1-beta AlphaLISA Primary Screen. activity change, % at 57.5 µM. AID 743279, 2014. 360,000 compounds, 4.7% hits. THP-1 LPS/ATP IL-1B secretion, AlphaLISA, 16 h; hits give low values; in the data active = activity change below about -50%; inconclusive = mostly about -30% to -49%
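THP-1 cells pretreated 1 hr with compounds (up to 57.5 uM final), then stimulated with LPS (250 ng/mL final) plus ATP (1.25 mM final); secreted IL-1B measured by AlphaLISA after 16 hr, decreased signal indicating inhibition.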
Giardia kill = Small Molecules that selectively kill Giardia lamblia: qHTS; Giardia lamblia trophozoite viability; activity change, % at 7.66 µM, hits read low; 340,000 compounds, 0.15% hits; in the data active = activity change below about -80%; inconclusive = between about -30% and that limit;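 note: parasites exposed to compound for two days anaerobically before the ATP read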
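Giardia trophozoites, 100 cells per well, were exposed to compounds for 48 hrs at 37 deg C under anaerobic conditions; viability was then read as ATP content by bioluminescence after 15-30 min at room temperature.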
ELG1 repair inh = qHTS screen for small molecules that inhibit ELG1-dependent DNA repair in human embryonic kidney (HEK293T) cells expressing luciferase-tagged ELG1 | HEK293T ELG1-luciferase reporter, luminescence, 16 h; DNA damage induced by 5-fluorouridine | AID 504467, 2011 | Potency, µM (top dose mostly 46.1 µM), for inactives: at the highest dose activity change, negative = inhibition, usual class: inhibitors | 330,000 compounds, 2.3% hits; note: potency is the fitted concentration of half-maximal effect; nearly all actives have a fitted effect of over 55% in size
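HEK293T cells expressing luciferase-tagged ELG1 (2,000/well) received 5-Fluorouridine plus compound or DMSO for 16 hr at 37 °C. Luciferase was read by ONE-Glo luminescence after 30 min at room temperature.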
TDP1 block = qHTS Assay for Inhibitors of Tyrosyl-DNA Phosphodiesterase (TDP1). Tyrosyl-DNA phosphodiesterase 1 (Homo sapiens), Q9NUW8. recombinant TDP1, AlphaScreen DNA substrate cleavage. Potency, µM (top dose mostly 130 µM), inactives show at the top dose activity change, negative = inhibition, usual class: inhibitors. 350,000 compounds, 0.28% hits; note: potency is the fitted concentration of half-maximal effect; nearly all actives have a fitted effect of over 40% in size
Target sequence (Q9NUW8 whole entry, looked up): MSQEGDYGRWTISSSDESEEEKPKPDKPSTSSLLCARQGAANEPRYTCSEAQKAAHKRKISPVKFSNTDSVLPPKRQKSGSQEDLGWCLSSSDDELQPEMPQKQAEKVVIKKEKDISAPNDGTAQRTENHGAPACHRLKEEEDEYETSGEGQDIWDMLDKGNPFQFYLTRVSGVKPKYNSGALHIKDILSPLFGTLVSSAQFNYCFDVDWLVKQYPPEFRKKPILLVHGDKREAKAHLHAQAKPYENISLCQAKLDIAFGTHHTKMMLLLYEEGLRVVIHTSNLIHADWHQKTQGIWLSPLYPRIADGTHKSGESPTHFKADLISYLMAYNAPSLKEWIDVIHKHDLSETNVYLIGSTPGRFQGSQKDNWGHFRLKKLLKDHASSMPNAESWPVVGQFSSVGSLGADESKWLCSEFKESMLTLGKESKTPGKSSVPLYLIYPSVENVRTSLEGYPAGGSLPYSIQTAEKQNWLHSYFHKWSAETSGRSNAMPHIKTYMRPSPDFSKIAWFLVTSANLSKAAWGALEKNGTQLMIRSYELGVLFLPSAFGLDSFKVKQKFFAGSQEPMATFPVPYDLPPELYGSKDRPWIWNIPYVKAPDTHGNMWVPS
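Here, a 5' biotin and 3' phosphotyrosine-FITC DNA oligonucleotide reports Tdp1 activity: intact substrate bridges AlphaScreen beads, while cleavage leaves a 3' phosphate and drops signal. All incubations at room temperature.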
DT40 TDP1 CPT = qHTS for Inhibitors of human tyrosyl-DNA phosphodiesterase 1 (TDP1): qHTS in cells in presence of CPT. AID 686979, 2013. 420,000 compounds, 12% hits. chicken DT40 Tdp1-/-;hTDP1 cells + 20 nM CPT, ATP luminescence, 48 h. Potency, µM (series often up to 46.2 µM), inactives show at the highest dose activity change, negative = growth inhibition, most hits filed as inhibitors; note: potency is the fitted concentration of half-maximal effect; nearly all actives have a fitted effect of over 55% in size
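Chicken DT40 Tdp1-/- cells stably complemented with human TDP1 were seeded at 400 cells/well in medium containing 20 nM camptothecin, exposed to pin-transferred compounds, and grown at 37 °C for at least 48 hr. Viability was read as ATP luminescence.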
* hit, by the source's call; ? = inconclusive; . = no result given; [ ] = dose if it differs, or a comment. Unless noted, calls come from the whole dose curve; as a rule, active = well fitted curve in the direction sought with a large enough effect; inconclusive = small, poorly fitted or top-dose-only effect, or another doubt; inactive = no such curve, though single readings can be large; an effect the other way counts as inactive or inconclusive. % is set by controls: 0 for no effect and ±100 for the full control effect.

SMILES	TDP1 cell noCPT	IL1B secr inh	Giardia kill	ELG1 repair inh	TDP1 block	DT40 TDP1 CPT
CCN1C(=O)[C@H]2[C@@H](c3ccc(-c4ccc(F)cc4)c(OC)c3)N[C@@](C)(C(=O)OC)[C@H]2C1=O	?	-16	19	5%	.	13µM*
CCOc1ccc(/C=C2\CCC(C3CCCC3)C2=O)cc1 (stereo not given)	-1%	-4	8	?	.	-3%
Cc1ccc(CCN2CC(C(=O)NC3CCCCC3)CC2=O)cc1 (stereo not given)	13%	-6	15	?	3%	-6%
COc1ccc(C(=O)Nc2ccccc2N2CCOCC2)cc1Br	?	-20	-20	-9%	4%	?
O=C(O)CC[C@H](NC(=O)c1ccccc1C(=O)O)C(=O)O	.	.	.	.	6%[56.1 µM]	.
O=C(C[n+]1cc(-c2ccc(F)cc2)n2c1CCC2)N1c2ccccc2Sc2ccccc21	13µM*	-50*	2	?	3%	15µM*
CCCCn1nc(NC(=O)c2cccs2)c2cc3ccccc3nc21	18µM*	-94*	2	?	.	21µM*
COc1ccc(N(CC(=O)NCc2ccccc2)S(=O)(=O)c2c(C)n[nH]c2C)cc1	-3%	-26	1	12%	2%	21µM*
Cc1cc(Cl)ccc1NC(=O)NC1CCN(S(=O)(=O)c2ccc(F)cc2)CC1	?	-7	6	-26%	6%	23µM*
COc1ccc(-n2c(-c3cc(-c4ccccc4)sc3N)n[nH]c2=S)cc1	16µM*	78	-4	10%	.	?
CCN1CCN(CCCOc2ccc(-c3ccccc3)cc2)CC1	?	-56*	-8	?	4%	?
CCCOc1ccc(C(=O)Nc2ccc(S(=O)(=O)NC3=NCCCCC3)cc2)cc1	21µM*	-6	0	?	.	13µM*
O=[N+]([O-])c1ccc(NCCNc2ccc([N+](=O)[O-])cc2)cc1	16%	-5	9	.	.	-19%
O=C(COC(=O)c1ccc(O)cc1)Nc1ccc2c(c1)OCO2	12µM*	6	20	13%	0%	?
COC(=O)N1C(=O)[C@@](c2ccccc2)(C2CCCC2)N1C(=O)OC	16µM*	-106*	-1	-16%	.	15µM*
O=C(Nc1ccccc1)C1=C[C@@H](C2CC2)C[C@@H](OCc2ccc(CO)cc2)O1	-25%	4	-19	0%	4%	-16%
CC(=O)Oc1ccc(N2C(=O)C3C4C=CC(CO)(O4)C3C2=O)cc1 (stereo not given)	4.6µM*	-4	18	19%	7%	2.6µM*
O=C(Nc1cccc(C2=NCCN2)c1)Nc1cccc(C2=NCCN2)c1	7.3µM*	?	2	.	4%	9.2µM*
COc1cc2c(cc1OC)C(COc1ccc(F)cc1)N(C(=O)Cc1ccccc1)CC2 (stereo not given)	?	.	.	.	8%	?
N=C1C(c2nc3ccccc3c(=O)[nH]2)=C(O)CN1CCc1ccccc1	6.5µM*	-12	2	-5%	71µM*	2.6µM*
O=C(c1cccs1)c1cn(CC(=O)N2CCc3ccccc3C2)c2ccccc12	?	-9	25	-14%	5%	23µM*
CSc1ccc(NC(=O)N2CC=C(n3c(=O)[nH]c4ccccc43)CC2)cc1	8.2µM*	-8	-8	23µM*	5%	8.2µM*
CN1/C(=C/C(=O)C2CC2)C(C)(C)c2ccccc21	23µM*	40	6	10%	-1%	?
Cc1cccc(CSc2nnc(CCCCCNC(=O)OC(C)(C)C)o2)c1	16µM*	15	17	?	1%	?
Cc1ccc(-n2ncc(C(=O)N3CCc4ccccc4C3)c2C2CCN(C(=O)OC(C)(C)C)CC2)cc1C	?	.	.	.	4%	10µM*
SMILES	TDP1 cell noCPT	IL1B secr inh	Giardia kill	ELG1 repair inh	TDP1 block	DT40 TDP1 CPT
COc1ccc(N(CCC#N)C(=O)/C(C#N)=C/c2cccs2)cc1	-18%	-22	-16	4%	3%	?
Cc1ccc2nc(-c3ccc(NC(=O)COc4ccccc4C(C)(C)C)cc3)sc2c1	?	.	.	.	-1%[12.3 µM]	-30%
CC(C)(C)NC(=O)COc1ccccc1C#N	-4%	-2	-13	4%	-5%	-25%
COc1cccc(-c2nc(NC(C)C)c3ccccc3n2)c1O	21µM*	?	-3	5.2µM*	11%	?
Cc1cc(C)cc(C(=O)N2CC(=O)Nc3ccc(Br)cc3C2c2ccccc2)c1 (stereo not given)	.	.	.	.	5%	.
COC(=O)COc1ccc(NS(=O)(=O)c2cccc([N+](=O)[O-])c2)cc1	3%	-152*	1	-1%	0%	2%
CC(C)c1ccc(/C=C/c2[nH]c(=O)[nH]c(=O)c2[N+](=O)[O-])cc1	?	-82*	-12	10%	.	-25%
CCn1cc(C(=O)Nc2sc(C)c(C)c2C(=O)OC)cn1	-30%	31	18	?	-5%	0%
O=C(NNC1CC(=O)N(c2ccc(Br)cc2)C1=O)c1cccnc1 (stereo not given)	9%	0	7	23%	5%	8%
COc1cc(CNC(=O)c2cc(-c3ccc(F)cc3C)n[nH]2)cc(OC)c1	?	-16	.	.	.	?
O=S(=O)(c1ccccc1)c1nnn2c1nc(N1CCN(c3ccccc3)CC1)c1cc(Cl)ccc12	3%	.	.	.	0%	-2%
COCC1CCCN(C(=O)c2cc(COc3ccc(C(C)=O)cc3)on2)C1 (stereo not given)	-28%	-15	2	.	.	-22%

Bioassay records (PubChem BioAssay)
